# Among all 310,000 compounds or so, about 14,000 (4.5%) showed an effect of 50% or more. The effect is printed as a negative number. The entries come from a sample that favours strong results as a whole.
# Target: human ether-à-go-go-related gene (hERG) potassium channel (human, UniProt Q12809)
# Assay: primary screen, population patch clamp on CHO cells stably expressing hERG; higher = less effect of the substance
# 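Further: peak tail current of the secondary pulse compared with the same well before compound.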
# Sequence of human ether-à-go-go-related gene (hERG) potassium channel (Q12809 whole entry, looked up): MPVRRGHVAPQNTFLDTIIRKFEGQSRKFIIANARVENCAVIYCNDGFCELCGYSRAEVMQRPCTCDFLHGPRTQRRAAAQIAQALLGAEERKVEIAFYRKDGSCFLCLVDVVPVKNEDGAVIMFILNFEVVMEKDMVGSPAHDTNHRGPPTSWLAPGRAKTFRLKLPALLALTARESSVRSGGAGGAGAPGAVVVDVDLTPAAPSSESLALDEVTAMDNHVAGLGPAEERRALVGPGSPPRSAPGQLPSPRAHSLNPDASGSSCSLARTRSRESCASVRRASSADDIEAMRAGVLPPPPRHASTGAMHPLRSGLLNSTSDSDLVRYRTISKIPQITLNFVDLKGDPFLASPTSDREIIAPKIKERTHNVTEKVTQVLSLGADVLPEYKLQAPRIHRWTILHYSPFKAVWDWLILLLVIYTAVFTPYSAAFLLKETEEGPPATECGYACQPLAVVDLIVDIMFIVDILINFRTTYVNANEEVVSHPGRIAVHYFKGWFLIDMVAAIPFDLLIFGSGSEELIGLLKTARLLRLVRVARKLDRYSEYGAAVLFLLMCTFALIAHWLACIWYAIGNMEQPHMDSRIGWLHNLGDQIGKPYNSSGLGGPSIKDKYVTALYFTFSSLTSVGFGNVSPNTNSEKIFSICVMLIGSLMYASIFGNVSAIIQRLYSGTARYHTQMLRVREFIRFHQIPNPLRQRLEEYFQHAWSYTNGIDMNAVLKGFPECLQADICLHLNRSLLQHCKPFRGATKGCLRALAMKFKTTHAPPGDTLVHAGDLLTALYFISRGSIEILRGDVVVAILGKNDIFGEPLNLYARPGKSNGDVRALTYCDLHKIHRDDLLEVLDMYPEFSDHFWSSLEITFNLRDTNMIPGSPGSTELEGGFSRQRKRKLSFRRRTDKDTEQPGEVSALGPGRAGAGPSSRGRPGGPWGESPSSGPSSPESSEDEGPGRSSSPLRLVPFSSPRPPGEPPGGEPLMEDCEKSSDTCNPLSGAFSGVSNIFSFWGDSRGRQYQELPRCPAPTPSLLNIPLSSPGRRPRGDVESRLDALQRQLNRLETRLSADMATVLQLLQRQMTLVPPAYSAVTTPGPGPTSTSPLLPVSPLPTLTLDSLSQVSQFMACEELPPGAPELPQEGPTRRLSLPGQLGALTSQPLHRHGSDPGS
row,Compound,"hERG current change (%, negative = inhibition) at 10uM [%]"
1,CN1C2CCC1CC(NC(=O)CSCc1ccc(Cl)cc1Cl)C2 (centres unmarked),-57.4
2,O=C(CN(Cc1ccc(F)cc1)C(=O)c1csnn1)NCc1ccccc1,-31.6
3,CCCCN(Cc1ccccc1)C1CCN(Cc2ccccc2)CC1,-53.5
4,O=C(O)/C=C/c1cccc(NC(=O)c2ccccc2)c1,9.14
5,Cc1nc(CNC(=O)CC2C(=O)NCCN2Cc2cccc(Oc3ccccc3)c2)cs1 (centres unmarked),10.4
6,Nn1c(SCc2cccc(Cl)c2)nnc1-c1ccncc1,-2.64
7,COc1ccc(C2c3ccc(O)cc3Oc3ncn(CCN4CCOCC4)c(=N)c32)cc1 (centres unmarked),-28.1
8,COC(=O)c1cn(CC(=O)Nc2ccc(OC)cc2)c2ccccc12,8.2
9,COCCCNC(=O)[C@H](CSCc1ccccc1)N1Cc2ccccc2C1=O,-14.5
10,CC1CCCN(C(=O)CSc2nnc3n(C4CCCC4)c(=O)c4ccccc4n23)C1 (centres unmarked),-62.7
11,COc1ccccc1CCNCc1ccc(OC)c(OCc2ccccc2)c1,-71.9
12,Cc1ccccc1CN1CCC(CNC(=O)Nc2ccc(F)cc2F)CC1,-31.4
13,O=C1N(Cc2cccc(Cl)c2)C[C@@H]2C[C@@H](c3cccn3-c3ccccn3)N3CCC[C@@]123,-73.5
14,COc1ccc(C2c3ccc(O)cc3Oc3ncn(Cc4ccccc4)c(=N)c32)cc1OC (centres unmarked),-51.7
15,Cc1cc(=O)[nH]c(Nc2cccc(Br)c2)n1,12.4
16,O=C(NCCN1CCOCC1)Nc1ccccc1,-6.63
17,Cc1cccc2cc3c(NC(=O)CC(C)C)nn(C)c3nc12,10.2
18,O=C(Cn1nnc2ccccc2c1=O)Nc1cc(C(F)(F)F)ccc1N1CCOCC1,-14.5
19,Cc1cc(CNC(=O)c2ccc(C)c([N+](=O)[O-])c2)c2ccccc2n1,8.05
20,O=C(C1CC(=O)N(c2ccccc2)C1)N1CCN(c2ccccc2)CC1 (centres unmarked),-29

row,Compound,"hERG current change (%, negative = inhibition) at 10uM [%]"
1,O=C(COc1ccc(Cl)cc1Cl)N1CCCN(C(=O)COc2ccc(Cl)cc2Cl)CC1,-47.2
2,Cl.O=C(CN1CCCCC1)c1ccc(F)cc1,1.94
3,CCN(c1ccccc1)S(=O)(=O)c1ccc(Cl)c(C(=O)OCC(=O)c2[nH]c(C)c(C(C)=O)c2C)c1,-22.6
4,CSc1nsc(SC)c1NC(=O)N1CCCCC1,2.74
5,Clc1ccc(-c2cc(-c3nnc4n3CCCCC4)c3ccccc3n2)cc1,-42.1
6,Cc1ccc2cc(C(c3nnnn3C3CCCC3)N(Cc3cccnc3)Cc3ccco3)c(=O)[nH]c2c1 (centres unmarked),-77.8
7,FC(F)Sc1ccc(-n2cc(-c3ccccc3)[n+]3c2CCC3)cc1.[Br-],-77.9
8,O=C(CSc1nnc(CNc2ccccc2)o1)N1CCN(C(=O)c2ccco2)CC1,-17.3
9,COc1ccc2c(c1)c(C(=O)CN1CCN(Cc3ccccc3)CC1)c(C)n2C,-29.8
10,Cc1ccc2nc(SCC(=O)NCc3ccco3)[nH]c2c1,-0.695
11,CCOc1ccccc1NC(=O)CSc1nc2ccccc2c(=O)n1CC1CCCO1 (centres unmarked),-68
12,O=c1[nH]nc(-c2ccc(F)cc2)cc1Cc1ccccc1,3.89
13,CCOC(=O)N1CCN(c2ccc(C(C)=O)cc2F)CC1,5.68
14,Cc1nn(C2CCCCC2)c(N)c1-c1ccccc1,-3.53
15,O=C(CN1CCc2ccccc2C1)Nc1ccc(OC(F)(F)F)cc1,-6.92
16,O=C(Nc1c2c(nn1-c1ccccc1)CS(=O)(=O)C2)C1CCCC1,-0.437
17,CCOc1ccc(CNC(=O)CCCn2nc(CC)n3c(cc4occc43)c2=O)cc1,-24.7
18,Cn1c(CCN2CCOCC2)nc2cc(NS(=O)(=O)c3ccccc3)ccc21,-1.84
19,O=C(Nc1nccs1)C1CCN(S(=O)(=O)c2cccs2)CC1,-24.1
20,CC(C)(C)c1ccc(C(=O)NNC(=O)C(=O)N2CCCCC2)cc1,14.3

row,Compound,"hERG current change (%, negative = inhibition) at 10uM [%]"
1,CCN(CC)CCCNC(=O)c1[nH]c2ccccc2c1Sc1ccc(Cl)cc1,-89.5
2,COc1cccc(-c2csc(NNC(=O)c3cccs3)n2)c1,-2.17
3,COc1ccc(CCNC(=O)c2cc3sccc3n2C)cc1OC,-6.67
4,Cc1ccccc1Nc1nnc(SCC(=O)Nc2ccccc2[N+](=O)[O-])s1,3.5
5,Cc1cccc(N2CCN(Cc3cc(=O)n4ccsc4n3)CC2)c1C,-37.1
6,CN1CCc2c(n(CC(O)CNCc3ccccc3)c3ccccc23)C1=O.Cl (centres unmarked),-52.8
7,Cn1c(SCC(=O)NC2CC2)nnc1C(F)(F)F,-1.32
8,O=C1C=C(c2ccccc2)CC(/C=C/c2ccccc2)C1 (centres unmarked),-2.91
9,Cc1cc(C)n(-c2nc3c(c(=O)[nH]c(=O)n3C)n2CC(O)COc2ccccc2C)n1 (centres unmarked),-31.9
10,CCOC(=O)c1[nH]c2ccccc2c1N=CN(C)C,-28.9
11,O=C(O)c1ccc(Oc2ccccc2)o1,23.2
12,O=C1NC(=O)N(c2cccc(Cl)c2)C(=O)/C1=C\c1ccc(Sc2nc3ccccc3[nH]2)o1,13.9
13,O=c1c2[nH]c3ccc(Br)cc3c2ncn1CCCn1ccnc1,-64.4
14,CSc1ccc(CN2CCCC(CO)(Cc3ccccc3)C2)cc1 (centres unmarked),-60.7
15,O=C(OCCN1C(=O)c2ccccc2C1=O)C1CCN(S(=O)(=O)c2cccs2)CC1,-31.9
16,O=CNc1ccccc1,14.6
17,COc1ccc(CCN(C)C(=O)Cc2ccc(-c3ccccc3)cc2)cc1OC,-0.187
18,CN(C)CCNC(=O)C1CC(=O)N(c2ccc(F)c(Cl)c2)C1 (centres unmarked),-11.2
19,O=C(Nc1ccc(S(=O)(=O)N2CCCCC2)cc1)c1ccco1,-10.7

# — paper PMC4336329 (PLoS ONE, 2015)
